Laboratory results taken from the supplement of paper PMC10646978.
± gives the standard deviation.

What was measured:
Conditions in all cases: modulator concentration 10 µM
[1] = system: RAW-Dual (murine macrophage reporter line); experiment: NF-kB reporter (SEAP) activity fold change vs agonist alone; higher = enhanced NF-kB activity
Method in brief: (§1)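 Compound reached 10 μM final in each well by pin transfer, onto RAW-Dual murine macrophage reporter cells seeded at 50 000 per well in 384-well plates. After 1 hour at 37 °C, the cells were stimulated overnight with a PRR agonist. SEAP in the supernatant was read with QUANTI-Blue at 620 nm absorbance for NF-κB, and Lucia luciferase was read with QUANTI-Luc luminescence for IRF. Each signal was turned into fold change against the mean agonist-only control on the same plate, and two replicate plates were averaged with propagated errors.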

[2] = system: RAW-Dual (murine macrophage reporter line); experiment: IRF reporter (Lucia luciferase) activity fold change vs agonist alone; higher = enhanced IRF activity
Method in brief: as §1

[3] = system: RAW-Dual (murine macrophage reporter line); experiment: viability score (confluency relative to resting cells, overnight) (fraction); higher = more viable, active = viable (0.7 or more)
Method in brief: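 Confluency was the readout: RAW-Dual macrophages were imaged with IncuCyte after an overnight exposure to compound at 10 μM final. IncuCyte software produced two masks over all imaged wells. The viability score expresses confluency against resting cells, and both masks had to exceed 70% of resting cells for a compound to meet the cutoff.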

[4] = agonist: CpG ODN 1826 0.5 ug/mL

Row | SMILES | NF-kB reporter [1, 4] | NF-kB reporter ([1]; agonist: LPS 0.1 ug/mL) | NF-kB reporter ([1]; agonist: MPLA […]) | IRF reporter ([2]; agonist: 3'3'-cGAMP 10 ug/mL) | IRF reporter ([2]; agonist: LPS 0.1 ug/mL) | IRF reporter ([2]; agonist: MPLA […]) | viability score [3]
1 | COc1ccc(Cl)cc1C(=O)NCCc1ccc(S(=O)(=O)NC(=O)NC2CCCCC2)cc1 | 0.75 ± 0.067 | 0.932 ± 0.056 | 0.987 ± 0.09 | 1.06 ± 0.052 | 1.36 ± 0.099 | 1.44 ± 0.15 | 1 (active)
2 | N#C[C@@H]1C[C@@H]2C[C@@H]2N1C(=O)[C@@H](N)C12CC3CC(CC(O)(C3)C1)C2.O | 1.06 ± 0.083 | 0.968 ± 0.15 | 0.955 ± 0.024 | 0.956 ± 0.066 | 0.921 ± 0.068 | 0.871 ± 0.074 | 0.999 (active)
3 | NC(=O)[C@@H](CCC(F)(F)F)N(Cc1ccc(-c2ncon2)cc1F)S(=O)(=O)c1ccc(Cl)cc1 | 0.744 ± 0.062 | 1.04 ± 0.049 | 1.31 ± 0.16 | 0.949 ± 0.051 | 1.43 ± 0.084 | 1.58 ± 0.13 | 0.997 (active)
4 | O=C(NN=Cc1c(O)ccc2ccccc12)c1[nH]ncc1I | 1.93 ± 0.15 | 1.24 ± 0.081 | 1.4 ± 0.063 | 0.491 ± 0.021 | 1.32 ± 0.076 | 1.3 ± 0.094 | 0.906 (active)
5 | CCC(=O)Nc1ccc(N2CCCCC2)c(Cl)c1 | 1.1 ± 0.23 | 1.14 ± 0.091 | 1.04 ± 0.1 | 0.773 ± 0.026 | 1.41 ± 0.18 | 1.38 ± 0.28 | 0.992 (active)
6 | Cc1ccc(C)c(C(=O)c2ccccc2NC(=O)c2ccccn2)c1 | 0.733 ± 0.041 | 0.85 ± 0.071 | 0.839 ± 0.054 | 1.01 ± 0.068 | 1.18 ± 0.15 | 1.11 ± 0.13 | 1.01 (active)
7 | CC(=O)Oc1ccccc1C(=O)O | 1.01 ± 0.085 | 1.05 ± 0.079 | 0.959 ± 0.048 | 1.02 ± 0.068 | 0.964 ± 0.044 | 0.884 ± 0.11 | 0.998 (active)
8 | Cl.OC(CCN1CCCC1)(c1ccccc1)C1CCCCC1 (stereo unspecified) | 0.822 ± 0.28 | 1.13 ± 0.061 | 1.12 ± 0.088 | 0.625 ± 0.025 | 1.07 ± 0.14 | 1.18 ± 0.26 | 0.976 (active)
9 | CCOC(=O)C1=CC2(CC)CCCN3CCc4c(n1c1ccccc41)C32 (stereo unspecified) | 0.79 ± 0.061 | 0.928 ± 0.078 | 0.915 ± 0.09 | 0.963 ± 0.032 | 1.3 ± 0.13 | 1.4 ± 0.21 | 1.03 (active)
10 | O=S(=O)(Cc1ccccc1)c1nc2ccccc2n1Cc1ccc(Cl)cc1 | 0.661 ± 0.045 | 1.1 ± 0.071 | 0.978 ± 0.057 | 1.32 ± 0.059 | 1.35 ± 0.092 | 1.36 ± 0.19 | 0.965 (active)
11 | CC(CN1c2ccccc2Sc2cccnc21)N(C)C.Cl (stereo unspecified) | 0.968 ± 0.075 | 0.926 ± 0.11 | 1.07 ± 0.042 | 1.03 ± 0.099 | 0.935 ± 0.14 | 0.921 ± 0.16 | 1 (active)
12 | O=C(NCC#CCOc1cccc(C(F)(F)F)c1)Nc1c(F)cccc1F | 0.921 ± 0.077 | 1.13 ± 0.12 | 0.922 ± 0.045 | 0.994 ± 0.051 | 1.07 ± 0.17 | 1.15 ± 0.39 | 1.01 (active)
13 | Cc1cc(=O)nc(SCCc2ccccc2)[nH]1 | 1.13 ± 0.11 | 1.27 ± 0.082 | 1.15 ± 0.041 | 0.952 ± 0.079 | 1.06 ± 0.053 | 1.2 ± 0.091 | 0.687 (inactive)
